The source made the active and inactive calls. How the source made its calls: active means hit-call score of the fitted dose curve at least 0.9, where 1 is the maximum; inactive means score below 0.9.
Test: ATG_NFI_CIS: Attagene CIS-FACTORIAL HepG2 Assay for human Nuclear Factor I (NFI) (AID 2282989)
Conditions: HepG2 cis-regulatory reporter, NFI response element transcription; actives raise or lower the signal
Procedure: ATG_CIS is a cell-based, multiplexed-readout assay that uses HepG2, a human liver cell line, with measurements taken at 24 hours after chemical dosing in a 24-well plate.ATG_NFI_CIS is one of 52 assay component(s) measured or calculated from the ATG_CIS assay. It is designed to make measurements of mRNA induction, a form of inducible reporter, as detected with fluorescence intensity signals by Reverse transcription polymerase chain reaction (RT-PCR) and Capillary electrophoresis technology.Data from the assay component ATG_NFI_CIS was analyzed into 1 assay endpoint. This assay endpoint, ATG_NFI_CIS, was analyzed with bidirectional fitting relative to DMSO as the negative control and baseline of activity. Using a type of inducible reporter, measures of mRNA for gain or loss-of-signal activity can be used to understand the reporter gene at the transcription factor-level as they relate to the gene NFIA. Furthermore, this assay endpoint can be referred to as a primary readout, because this assay has produced multiple assay endpoints where this one serves a reporter gene function. To generalize the intended target to other relatable targets, this assay endpoint is annotated to the dna binding intended target family, where the subfamily is nuclear factor I.
Human liver HepG2 cells are transiently transfected with multiple reporter transcription units (MRTUs) in 6-well plates using FuGene 6 reagent (Roche; 3 ml FuGene/1 mg DNA). The MRTU constructs are regulated by a cis-regulating element (promoter). […] A major difference between the CIS and TRANS system is that in CIS activities of endogenous TFs are measured, whereas the TRANS assay evaluates changes in activities of exogenous, chimeric NR-Gal4 proteins. […] At the end of 24 hour incubation, total RNA was isolated using TriZol reagent (Invitrogen). The isolated RNA is then reverse-transcribed using oligo(dT) primer and Mo-MLV reverse transcriptase (Invitrogen) with DNAse I (Ambion) treatment for 30 min. The one-tenth of the produced cDNA was amplified by PCR using Taq DNA polymerase (Invitrogen) and two reporter sequence-specific primers. The PCR products were fluorescently labeled by primer extension with 6-arboxyfluorescein (6-FAM) 5'-labeled reporter sequence-specific primer (2 min at 95 C, 20 s at 68 C and 10 min at 72 C) and these products were digested with 5U of HpaI (New England Biolabs) for 2h at 37 C. The fragments were purified using Qiaquick PCR columns (Qiagen), analyzed on an ABI 3130xL genetic analyzer (Applied Biosystems) with peak positions identified by using a set of X-rhodamine (ROX)-labeled MapMarker1000 molecular weight standards (BioVentures). The raw capillary electrophoresis data was processed using Attagraph software (Attagene).

Row | SMILES | outcome | AC50
1 | CCCCOC(=O)COC(=O)c1ccccc1C(=O)OCCCC | inactive | –
2 | O=C(N[C@H]1CN2CCC1CC2)c1ccc2c(c1)OCCO2 | inactive | –
3 | CCOC(=O)OC1=C(c2cc(C)ccc2C)C(=O)NC12CCC(OC)CC2 (stereo not given) | inactive | –
4 | CN(CCCC(O)c1cccnc1)N=O (stereo not given) | inactive | –
5 | CCNc1nc(NCC)nc(SC)n1 | inactive | –
6 | CCCCS(=O)(=O)Cl | inactive | –
7 | c1csc(-c2ccc(-c3cccs3)s2)c1 | inactive | –
8 | CCOP(=S)(OCC)OP(=S)(OCC)OCC | inactive | –
9 | O=C/C(Cl)=C(/Cl)C(=O)O | inactive | –
10 | O=S(=O)(F)C(F)(F)C(F)(F)C(F)(F)C(F)(F)F | inactive | –
11 | ClCCCCl | inactive | –
12 | O=C(NC(=O)c1c(F)cccc1F)Nc1cc(Cl)c(Oc2ncc(C(F)(F)F)cc2Cl)c(Cl)c1 | inactive | –
13 | C#C[C@]1(O)CC[C@H]2[C@@H]3CCC4=CC(=O)CC[C@]4(C)[C@H]3CC[C@@]21C | inactive | –
14 | Nc1nc(=S)[nH][nH]1 | inactive | –
15 | Clc1cccc(Cl)c1 | inactive | –
16 | C=CCOC(N)=O | inactive | –
17 | O=C(CCl)NCO | inactive | –
18 | Cc1cc(Cl)ccc1O | inactive | –
19 | CN(C)[C@@H]1C(=O)C(C(N)=O)=C(O)[C@@]2(O)C(=O)C3=C(O)c4c(O)ccc(Cl)c4[C@@](C)(O)[C@H]3C[C@@H]12 | inactive | –
20 | Cc1ccccc1OP(=O)(Oc1ccccc1C)Oc1ccccc1C | inactive | –

Row | SMILES | outcome | AC50
21 | O=C=Nc1ccc(Cl)cc1 | inactive | –
22 | O=c1[nH]c(=O)n(Cl)c(=O)n1Cl | inactive | –
23 | O=C(NC(=O)c1c(F)cccc1F)Nc1cc(Cl)c(OC(F)(F)C(F)C(F)(F)F)cc1Cl (stereo not given) | inactive | –
24 | CC(O)(CS(=O)(=O)c1ccc(F)cc1)C(=O)Nc1ccc(C#N)c(C(F)(F)F)c1 (stereo not given) | inactive | –
25 | CC(C)[C@H](C(=O)OC(C#N)c1cccc(Oc2ccccc2)c1)c1ccc(OC(F)F)cc1 (stereo not given in full) | inactive | –
26 | CC(C=O)Cc1ccc2c(c1)OCO2 (stereo not given) | inactive | –
27 | Nc1ccc(-c2ccccc2)cc1 | inactive | –
28 | C=CC(=O)NC(C)(C)CC(C)=O | inactive | –
29 | C=C(C)[C@@H]1CC=C(C=O)CC1 | inactive | –
30 | CCCCCCCCCCCCCCC(Br)C(=O)O (stereo not given) | inactive | –
31 | Cc1cc(SCc2sc(-c3ccc(C(F)(F)F)c(F)c3)nc2C)ccc1OCC(=O)O | inactive | –
32 | CCCCC(CC)COC(=O)Cl (stereo not given) | inactive | –
33 | Clc1ccc(C(Cl)(Cl)Cl)cn1 | inactive | –
34 | O=C(O)c1cc(I)cc(I)c1I | inactive | –
35 | [Cl][Sn]([c]1ccccc1)([c]1ccccc1)[c]1ccccc1 | – | 0.228 µM (active)
36 | O=c1[nH]c2ccccc2n1C1CCN(CCCC(c2ccc(F)cc2)c2ccc(F)cc2)CC1 | inactive | –
37 | CC(=Cc1ccccc1)[N+](=O)[O-] | inactive | –
38 | O=C(CCl)Nc1ccccc1 | – | 26.9 µM (active)
39 | CC(C)(c1ccccc1)c1cc(-n2nc3ccccc3n2)c(O)c(C(C)(C)c2ccccc2)c1 | inactive | –
40 | CCCSP(=S)(OCC)Oc1ccc(SC)cc1 (stereo not given) | inactive | –

— PubChem BioAssay (EPA / NIEHS)
